Experiment [1] can be described thus: NCI Yeast Anticancer Drug Screen. Data for the rad50 strain (AID 155).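 Also: 0% = growth of vehicle-only cultures of the same strain.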 The following applies: S. cerevisiae rad50 strain growth inhibition; at 50.0 µM; hits give high values. Summed up: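 Growth of the mutant yeast was measured after compound exposure and referenced to vehicle-treated cultures.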
Experiment [2] in a line: NCI Yeast Anticancer Drug Screen. Data for the mec2-1 strain (AID 157). The following applies: S. cerevisiae mec2-1 strain, at 50.0 µM, hits give high values. Summed up: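 Compounds were applied to mec2-1 yeast cells. Their growth was then compared with that of vehicle-treated cultures to give growth inhibition.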
Experiment [3] can be described thus: NCI Yeast Anticancer Drug Screen. Data for the sgs1 mgt1 strain (AID 161).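 Also: 0% = growth of cultures given vehicle only.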 The note with it: S. cerevisiae sgs1 mgt1 strain, at 50.0 µM, hits give high values. Summed up:
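Percent growth inhibition was derived by comparing compound-exposed mutant yeast with vehicle-exposed cultures. The strain carries alterations in DNA damage repair.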

Experiment [4] can be described thus: NCI Yeast Anticancer Drug Screen. Data for the cln2 rad14 strain (AID 165).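 Also: 0% = growth equal to vehicle treated cultures.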 The following applies: S. cerevisiae cln2 rad14 strain, at 50.0 µM, hits give high values. Summed up: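 Strain: cln2 rad14 yeast, altered in cell cycle control and DNA damage repair. Read-out: growth inhibition vs vehicle.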
Experiment [5] is described as follows: NCI Yeast Anticancer Drug Screen. Data for the bub3 strain (AID 167). The following applies: S. cerevisiae bub3 mutant strain, at 50.0 µM, hits give high values. Summed up: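 Whole-cell yeast assay. The mutant strain was incubated with compounds, and growth inhibition was determined by comparison with vehicle-treated cells.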
Experiment [6] can be described thus: NCI Yeast Anticancer Drug Screen. Data for the mlh1 rad18 strain (AID 175). The following applies: S. cerevisiae mlh1 rad18 strain growth inhibition; at 50.0 µM; hits give high values. Summed up:
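A repair-deficient yeast strain is exposed to test compound, and growth is scored relative to vehicle-treated controls.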

Each structure is given as a SMILES string. This is part of a sample that, as a whole, favours compounds with a hit. Of some 79,000 tested, about 15% had one in any assay. Unmarked numbers belong to inactive results. The source made the active and inactive calls. Rule as the data show it: active = growth inhibition above about 70%; inactive = the rest.

As to `CCCCCCNCc1cc(CNCCCCCC)c(O)c(CNCCCCCC)c1`, the growth inhibition in experiment [1] was 4.5%; in experiment [2] it was 15.4%; in experiment [3], 18.4%; in experiment [4] it was -2.4%; in experiment [5], 1.4%; in experiment [6], 29.6%.
With `Nc1ccccc1N/N=C/c1ccccc1`, the growth inhibition in experiment [1] is -4.3%; in experiment [2] it was 15.3%; in experiment [3] it was -15.4%; in experiment [4], -37.5%; in experiment [5] it was -15.3%; in experiment [6] it was 5.25%.
As to `ClCCCN1CCN(CCCCl)CC1`, the growth inhibition in experiment [1] was 80.2% (active); in experiment [2], 70% (active); in experiment [3], 85% (active); in experiment [4], 62.1%; in experiment [5] it was 80.5% (active); in experiment [6], 7.75%.
For the compound `CC(=O)CC(C)(C)N`, the growth inhibition was -0.1% in experiment [1]; -9.7% in experiment [2]; -1.4% in experiment [3]; -6.05% in experiment [4]; 3.1% in experiment [5]; -2.1% in experiment [6].
Regarding `Cc1ccc(Nc2ccc(O)c3c2C(=O)c2ccccc2C3=O)cc1`, the growth inhibition is -17.9% in experiment [1]; -3.6% in experiment [2]; 5.45% in experiment [3]; -29.6% in experiment [4]; 16.1% in experiment [5]; 15.5% in experiment [6].
As for `Cc1cc(-c2ccc(N=Nc3c(C)nn(-c4ccc(S(=O)(=O)O)cc4)c3O)c(C)c2)ccc1N=Nc1ccc(O)c(C(=O)O)c1`, the growth inhibition in experiment [1] was 26%; in experiment [2], 12.4%; in experiment [3], 26.2%; in experiment [4], 20.9%; in experiment [5] it was 18.6%; in experiment [6], 21%.
As to `Nc1ccc(Cl)cc1C(=O)N1CCN(c2ccc([N+](=O)[O-])cn2)CC1`, the growth inhibition was 33.5% in experiment [1]; 16.2% in experiment [2]; 51.4% in experiment [3]; 36.1% in experiment [4]; 42.9% in experiment [5]; 18.8% in experiment [6].
As to `CCCCCCC/C=N/Nc1ccc([N+](=O)[O-])cc1[N+](=O)[O-]`, the growth inhibition was -3.3% in experiment [1]; -16.1% in experiment [2]; -5.55% in experiment [3]; -23.9% in experiment [4]; 1.4% in experiment [5]; 12.9% in experiment [6].
Turning to `O=C(NCCCCCCNC(=O)NCc1ccc(Cl)c(Cl)c1)NCc1ccc(Cl)c(Cl)c1`, the growth inhibition in experiment [1] was 13.6%; in experiment [2], 4%; in experiment [3], -3.8%; in experiment [4] it was -3.8%; in experiment [5], -1.9%; in experiment [6], 16.9%.
Consider `S=C(Nc1ccc(N=Nc2ccccc2)cc1)SCc1ccc(Cl)cc1`, for which the growth inhibition is 28.4% in experiment [1]; 3.6% in experiment [2]; 20.6% in experiment [3]; 13.1% in experiment [4]; -2.75% in experiment [5]; 14% in experiment [6].
As for `COc1ccc(/C=C/C(=O)O)cc1OC`, the growth inhibition in experiment [1] was -1.65%; in experiment [2] it was -12%; in experiment [3] it was 11.7%; in experiment [4], -1%; in experiment [5] it was 12.3%; in experiment [6], -0.65%.
`Nc1nc(N)nc(-c2cc(Br)ccc2N)n1`: the growth inhibition was 51.6% in experiment [1]; -0.3% in experiment [2]; 12.4% in experiment [3]; 19.1% in experiment [4]; 30.4% in experiment [5]; 7.5% in experiment [6].
Regarding `Cc1ccc(N2C(=O)CC3(CCCC3)C2=O)cc1Cl`, the growth inhibition in experiment [1] was 14.6%; in experiment [2] it was -2%; in experiment [3] it was -6.05%; in experiment [4] it was 5.95%; in experiment [5] it was 5%; in experiment [6], 21.6%.
With `CCOc1ccc(/C=C2\CCc3ccccc3C2=O)cc1`, the growth inhibition in experiment [1] was 16.4%; in experiment [2], 16.6%; in experiment [3], 22.7%; in experiment [4], 20.9%; in experiment [5], 26.9%; in experiment [6], 21.6%.
Take `O=C(O)/C=C/C(=O)Nc1ccccc1NC(=O)/C=C/C(=O)O`: the growth inhibition in experiment [1] is 15.2%; in experiment [2], 16.2%; in experiment [3], 31.2%; in experiment [4], 27.8%; in experiment [5], 19.9%; in experiment [6], -1.9%.
With `CCN(CC)CCO/N=C1\CC(c2ccc(OC)c(OC)c2)Oc2ccccc21` (stereo unspecified), the growth inhibition was 3.8% in experiment [1]; 13.7% in experiment [2]; 2.65% in experiment [3]; 26.6% in experiment [4]; -9.85% in experiment [5]; 9.8% in experiment [6].
Take `C=CCOc1cc2c(cc1C(C)c1ccc(OCC)c(C)c1)OCO2` (stereo unspecified): the growth inhibition in experiment [1] is 4.35%; in experiment [2], -8.95%; in experiment [3], -4.85%; in experiment [4] it was -70.5%; in experiment [5] it was 7.15%; in experiment [6], -1.6%.
Regarding `COC(=O)c1ccccc1NC(=O)Nc1ccccc1`, the growth inhibition is 3.1% in experiment [1]; 9.35% in experiment [2]; 3.25% in experiment [3]; -14.9% in experiment [4]; 4.25% in experiment [5]; 8.35% in experiment [6].
Turning to `O=[N+]([O-])c1cccc(CO)c1`, the growth inhibition in experiment [1] was -9.75%; in experiment [2], 17.1%; in experiment [3] it was -1.15%; in experiment [4], 8.6%; in experiment [5], -7.35%; in experiment [6], -5.7%.
As to `CCOC(=O)C1=C(C)NC(C)=C(C(=O)OCC)C1`, the growth inhibition was 14.9% in experiment [1]; -5.8% in experiment [2]; -1.5% in experiment [3]; -41.1% in experiment [4]; 31.1% in experiment [5]; 13.5% in experiment [6].
With `COc1cc(Cc2cc(OC)c(OC)c(OC)c2)ccc1O`, the growth inhibition is -23.4% in experiment [1]; -8.5% in experiment [2]; -8.5% in experiment [3]; -2.6% in experiment [4]; 19.1% in experiment [5]; 9.5% in experiment [6].
